Results reported in PubChem BioAssay (NCI).
The panel holds about 83,000 compounds, 20% with a hit somewhere; the sample as a whole holds those more often.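 Assay: single dose, 48 h. Readout: percent growth (0 = no net growth; negative = cell death). Active: <10.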 Active and inactive are the calls of the source.

What was measured:
Test in all cases: NCI-60 one-dose screen, 48 h (100 = growth as untreated, 0 = no growth, -100 = all killed)
Conditions in all cases: 10 µM unless noted
[1] = tested on: SR leukemia
[2] = tested on: RPMI-8226 leukemia
[3] = tested on: OVCAR-8 ovarian
[4] = tested on: OVCAR-5 ovarian
[5] = tested on: OVCAR-4 ovarian
[6] = tested on: SK-OV-3 ovarian
[7] = tested on: IGROV1 ovarian
[8] = tested on: OVCAR-3 ovarian
[9] = tested on: HS 578T breast
[10] = tested on: NCI/ADR-RES ovarian
[11] = tested on: T-47D breast
[12] = tested on: BT-549 breast
[13] = tested on: MDA-MB-435 melanoma
[14] = tested on: MCF7 breast
[15] = tested on: HCT-116 colon
[16] = tested on: HCC-2998 colon
[17] = tested on: KM12 colon
[18] = tested on: SW-620 colon

Measured: growth

CC(C)CC1NC(=O)C(CC(C)C)N(CO)C1=O (stereo not given)
inactive: [1] 96.4% | [2] 81.1% | [3] 107% | [4] 106% | [5] 113% | [6] 102% | [7] 106% | [8] 123% | [9] 106% | [10] 117% | [11] 96.5% | [12] 101% | [13] 111% | [14] 92.7% | [15] 98.8% | [16] 102% | [17] 110%

c1ccc(-c2nnn(-c3ccccc3)n2)cc1
inactive: [1] 89% | [2] 98.6% | [3] 107% | [4] 105% | [5] 106% | [6] 106% | [7] 104% | [8] 111% | [9] 112% | [10] 116% | [12] 87.5% | [13] 106% | [18] 113% | [14] 71% | [15] 97.3% | [16] 107% | [17] 107%

O=C1N(Cc2ccccc2Cl)c2ccccc2C12NN=C(c1ccccc1)S2 (stereo not given)
inactive: [1] 40% | [2] 66.3% | [3] 45.8% | [4] 78.6% | [5] 51.8% | [6] 83.2% | [7] 61.7% | [8] 68.7% | [9] 69.6% | [10] 45.2% | [12] 70% | [13] 68.5% | [18] 47.6% | [14] 53.5% | [15] 43% | [16] 73.7% | [17] 50.8%

COc1ccc(/C=C/c2nc3ccccc3c(=O)n2-c2ccc(C#Cc3ccc(C(C)(C)C)cc3)cc2C)c(OC)c1
inactive: [1] 42% | [2] 52% | [3] 110% | [4] 120% | [5] 97.9% | [6] 103% | [7] 109% | [8] 87.5% | [10] 105% | [11] 85.5% | [12] 99.4% | [13] 91.8% | [18] 86.7% | [14] 105% | [15] 69% | [16] 97.2% | [17] 88.1%

CC(=O)c1ccc(Br)c([N+](=O)[O-])c1
inactive: [1] 94.5% | [2] 96.6% | [3] 107% | [4] 119% | [5] 114% | [6] 109% | [7] 109% | [8] 124% | [9] 90.7% | [11] 104% | [12] 99.7% | [13] 101% | [18] 120% | [14] 94.1% | [15] 96.9% | [16] 109% | [17] 107%

Clc1ccc(-c2cnc3c(-c4ccnc(N5CCNCC5)c4)cnn3c2)cc1
active: [1] -0.57% | [2] -39% | [3] 1.08% | [4] -21.2% | [5] -60.9% | [8] -14.6% | [9] -32% | [10] -0.0998% | [11] -55.6% | [13] -51.1% | [18] -50.4% | [14] -63.4% | [15] -68.3% | [16] -43% | [17] -3.73%
inactive: [6] 85.2% | [12] 78.1%

CC(C)(C)OC(=O)N1CCCN(CCNc2nccc(-c3c(-c4cccc(O)c4)nc4sccn34)n2)S1(=O)=O
inactive: [1] 77.3% | [2] 96.8% | [3] 96.8% | [4] 114% | [5] 108% | [6] 69.5% | [7] 79.5% | [8] 119% | [9] 109% | [10] 99% | [12] 136% | [13] 54.1% | [18] 131% | [14] 97.8% | [15] 81.7% | [16] 108% | [17] 111%

CCCCCCCC/C=C\CCCCCCCC(=O)OCCCCCC
inactive: [1] 105% | [2] 104% | [3] 100% | [4] 117% | [5] 113% | [6] 99.3% | [7] 108% | [8] 113% | [9] 105% | [11] 102% | [12] 114% | [13] 101% | [18] 106% | [14] 105% | [15] 100% | [17] 102%

ClCc1c(Cl)c(Cl)c(Cl)c(CCl)c1Cl
active: [1] 4.07% | [5] -66.2% | [7] 4.3% | [8] -94.5% | [11] -71.5% | [18] -82.2% | [14] -4.94% | [15] -76.8%
inactive: [2] 18.4% | [3] 49.5% | [4] 118% | [6] 113% | [9] 89.3% | [12] 87.5% | [13] 52.2% | [16] 88.6% | [17] 24.8%

COc1ccc(C2c3cccn3-c3ccccc3N2C(C)=O)cc1 (stereo not given)
inactive: [1] 74% | [2] 85.5% | [3] 125% | [4] 99.3% | [5] 126% | [6] 101% | [7] 74.3% | [8] 95.3% | [10] 91.2% | [11] 103% | [12] 95.4% | [13] 57% | [18] 85.5% | [14] 116% | [15] 97.8% | [16] 90.4% | [17] 80.2%

ClC1(Cl)C2CCCCCCC21 (stereo not given)
inactive: [1] 108% | [2] 106% | [3] 123% | [4] 116% | [5] 109% | [6] 118% | [7] 107% | [8] 120% | [9] 91.8% | [11] 108% | [12] 101% | [13] 104% | [18] 107% | [14] 98.5% | [15] 110% | [16] 114% | [17] 109%

ClCCn1cnc2c(SCc3ccccc3Cl)ncnc21
inactive: [3] 47.5% | [4] 69.6% | [5] 81.7% | [6] 46.1% | [8] 35.9% | [9] 53.2% | [10] 54.6% | [11] 52.8% | [12] 44.1% | [13] 37.5% | [18] 28.9% | [14] 21.6% | [15] 32.8% | [16] 51.1% | [17] 34.8%
active: [1] -21.5% | [2] 7.3%

Clc1nnc2c3ccccc3ccn12
inactive: [1] 106% | [2] 99.6% | [3] 99.1% | [4] 103% | [5] 111% | [6] 95.1% | [7] 113% | [8] 112% | [9] 103% | [10] 112% | [12] 97.9% | [13] 111% | [18] 96.7% | [14] 107% | [15] 103% | [16] 115% | [17] 109%

CCCCCCCCN=C(NCCCCCCCC)SCc1cccc2ccccc12
active: [1] -34.6% | [2] -42.1% | [3] -92.5% | [4] -84.2% | [5] -91.7% | [6] -96.3% | [7] -55.5% | [8] -97.9% | [9] -55.3% | [11] -97.5% | [12] -74.8% | [13] -95.6% | [18] -91.6% | [14] -88.9% | [15] -83.3% | [16] -96.4% | [17] -94.1%

COC1(OC)C2(Cl)CCC1(Cl)C(Cl)=C2Cl
inactive: [1] 98.6% | [2] 103% | [3] 94.6% | [4] 105% | [5] 103% | [6] 104% | [7] 106% | [8] 112% | [9] 99.9% | [11] 98.3% | [12] 117% | [13] 99.9% | [18] 120% | [14] 98% | [15] 105% | [16] 103% | [17] 106%

CC(=O)Nc1ccc(/C=N/N2CCCCCC2)cc1
inactive: [1] 96.2% | [2] 116% | [3] 101% | [4] 96.7% | [5] 99.1% | [6] 99.9% | [7] 111% | [8] 99.4% | [9] 96.3% | [10] 103% | [12] 91.5% | [13] 95.6% | [18] 100% | [14] 92.2% | [15] 99.5% | [16] 109% | [17] 97.8%

COc1ccc(/C=N/NC(N)=S)c(OC)n1
inactive: [1] 88.3% | [2] 94.8% | [3] 97.7% | [4] 109% | [5] 93.9% | [6] 114% | [7] 100% | [8] 111% | [9] 103% | [10] 109% | [12] 102% | [13] 101% | [18] 108% | [14] 93.6% | [15] 99.2% | [16] 115% | [17] 102%

COc1ccc2nc(C)cc(Sc3nc4ccccc4s3)c2c1
active: [1] -48% | [2] -39.5% | [12] -11.8%
inactive: [3] 36.5% | [4] 61.2% | [5] 25.8% | [6] 80.5% | [7] 22.2% | [8] 22.2% | [9] 62.1% | [10] 29.1% | [13] 17.2% | [18] 31.3% | [14] 15.9% | [15] 24.5% | [16] 73.8% | [17] 50.5%
